Experimental findings from PubChem BioAssay AID504332 (National Center for Advancing Translational Sciences (NCATS), 2011) are described below.

The whole screen tested about 350,000 compounds, of which about 31,000 (8.9%) were called active. Roughly 15% stayed inconclusive and do not appear here. The sample as a whole holds a higher share of actives than the screen did. Unmarked numbers belong to inactive results. Calls follow the shape of the dose curve; as a rule, active = well fitted inhibition curve with a large enough effect; inconclusive = small, poorly fitted or top-dose-only effect; inactive = no such curve, though single readings can be large or run the other way.
% is scaled to controls: 0 for no effect and ±100 for the full control effect; potency is read from the fitted curve at half-maximal effect.

Histone-lysine N-methyltransferase EHMT2 (Homo sapiens), sequence (Q96KQ7 913-1193 limits assumed): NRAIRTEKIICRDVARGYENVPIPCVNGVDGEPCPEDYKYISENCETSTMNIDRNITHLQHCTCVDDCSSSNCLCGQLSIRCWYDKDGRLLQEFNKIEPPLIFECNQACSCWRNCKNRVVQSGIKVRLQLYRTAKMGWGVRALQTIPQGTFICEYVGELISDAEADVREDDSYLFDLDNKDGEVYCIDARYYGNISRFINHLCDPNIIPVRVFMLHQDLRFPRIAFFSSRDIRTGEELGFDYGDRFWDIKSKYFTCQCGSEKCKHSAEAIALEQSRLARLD

For this experiment, the target named is Histone-lysine N-methyltransferase EHMT2 (Homo sapiens) (UniProt Q96KQ7). The experiment can be described thus: qHTS Assay for Inhibitors of Histone Lysine Methyltransferase G9a. Also: nearly all actives have a fitted effect of over 75% in size. The following applies: G9a H3K9 monomethylation, AlphaScreen, 2 h; series mostly up to 59 µM; activity, negative = inhibition: at the top concentration. An excerpt:
Methylated lysines, on the N-terminal tails of histone proteins serve as epigenetic markers to recruit factors that can then modify local chromatin structure to lead to functional consequences. G9a and other members of the SUV39 family of the SET domain-containing superfamily of histone lysine methyltransferases (HMT) have been identified to specifically methylate Lys9 of histone H3 (H3K9). G9a catalyzes the mono- and di-methylation of H3K9 in mammalian euchromatic regions, where the resulting H3K9me2 is indicative of transcriptional repression. […] The inhibition of G9a will result in transcriptional activation and work synergistically with DNA methyltransferase and histone deacetylase inhibitors, to kill cancer cells. This qHTS assay for identification of G9a inhibitors is a chemiluminescence based AlphaScreen (PerkinElmer). Methylation of biotinylated-histone peptide is measured through specific antibody-based detection, in conjunction with streptavidin-coated donor and anti-IgG antibody-coated acceptor beads. The method is particularly well suited for detection of inhibitors acting by the desired histone peptide competitive mechanism and is applicable to testing other HMTs. Although AlphaScreen has significant advantages with its utility in a variety of epigenetic target assays, the primary screening data provided in this deposition should be used with caution due to the prevalence of screening artifacts. An AlphaScreen counterscreen is highly recommended to be run against any putative actives to eliminate non specific artifacts. Alternatively, one can use other AlphaScreen assays in PubChem to filter out promiscuous hits. Quinn et al. A chemiluminescence-based method for identification of histone lysine methyltransferase inhibitors. Mol Biosyst 6(5): 782-8. 2010. PMID: 20567762 [2] Baell,Holloway. New substructure filters for removal of pan assay interference compounds (PAINS) from screening libraries and for their exclusion in bioassays. J Med Chem. 53(7):2719-40. 2010. PMID: 20131845 NIH Molecular Libraries Probe Production Network [MLPCN] NIH Chemical Genomics Center [NCGC] Structural Genomics Consortium (SGC) NIH Grant: 5U54 MH084681-02
To each well of a 1,536w plate, 2ul of HMT enzyme (final 20nM) were added, using a nanoliter dispenser. The G9a- and GLP-inhibitor BIX-01294 (CID: 25150857) are used as an intraplate control, with a 16-point titration in duplicate. A Kalypsys pin-tool transferred 23nl of library compound solution in DMSO to each well. Following a 15 min incubation of enzyme with compounds at room temperature, 1ul mixture of b-H3K9 peptide substrate (final 500nM) and SAM cofactor (final 20uM) were added. Reactions were allowed to proceed at room temperature for 2 hours. Methylated b-H3K9 peptide product was detected with 0.5 ug/mL rabbit polyclonal anti-monomethyl histone H3K9 antibody (Abcam Inc., Cambridge, MA) and 20 ug/mL each streptavidin-coated donor and anti-rabbit IgG acceptor AlphaScreen beads. Antibody and beads were added in a 1ul dispense, for a final volume of 4ul, and plates were incubated, protected from the light, for 10 min at room temperature. Microplates were then read on an EnVision multilabel plate reader using the 1,536 plate HTS AlphaScreen aperture (excitation time 80 ms, measurement time 240 ms).
On to `Cc1ccc(Cn2c(CNC(=O)Cc3cccc(C)c3)nc3cccnc32)cc1`, for which the “activity, negative = inhibition” value was 5.94% (inactive).
Still for that read-out and setting: to `COc1cccc(CNC(=O)C(=O)NCC(c2cccs2)S(=O)(=O)c2ccccc2)c1` (configuration not stated) belongs 9.87% (inactive); to `COc1cccc(N2CC(C(=O)NCc3n[nH]c(=O)c4ccccc34)CC2=O)c1` (configuration not stated), -7.83% [at 2.33 µM] (inactive); to `O=C(Cn1cnc2ccccc2c1=O)Nc1cccc(S(=O)(=O)N2CCCCC2)c1`, 6.9% [at 102 µM].
Turning to `CCOc1ccccc1-c1nc(CN2CCC(C(=O)N3CCOCC3)CC2)c(C)o1`, the Potency is 89.1 µM (active).
Same read-out and setting: to `S=C(NCc1ccco1)Nc1ccc2c(c1)OCCO2` belongs 44.7 µM (active).
As for `COc1ccc(CNC(=O)COc2ccccc2C(=O)c2cnn(-c3ccccc3)c2)cc1OC`, the “activity, negative = inhibition” value is 13.3% [at 12.7 µM] (inactive).
On the same count and under the same terms, to `CCOC(=O)c1nn(-c2cccc(C)c2)cc1C(=O)c1ccccc1` belongs -45.6% [at 2.33 µM] (inactive); to `Cn1nnnc1SCc1cc(=O)[nH]c2ccccc12`, 13.3% (inactive).
Regarding `O=C(CNC(=O)C1COc2ccccc2O1)N/N=C/c1cc(Br)c(O)c(Br)c1` (configuration not stated), the Potency was 89.1 µM (active).
Still for that read-out and setting: to `CN(C)c1ccc(C(CC(=O)O)C(=O)O)cc1` (configuration not stated) belongs 56.2 µM (active).
For `Cn1c(C(=O)N2CCC(C(=O)N3CCN(c4ccccc4)CC3)CC2)cc2sccc21`, the “activity, negative = inhibition” value is -33.7% (inactive).
Regarding `Cc1cccc(NC(=O)c2ccc3nc(C(C)C)oc3c2)c1C`, the “activity, negative = inhibition” value was 6.18% (inactive).
The same measure, in the same setting: in the case of `CCOC(=O)CN(Cc1ccc(OC)c(OC)c1)S(=O)(=O)c1ccc(OC)cc1` it was 18.2% [at 102 µM].
Same read-out and setting: to `CC(=O)c1c(C)[nH]c(C(=O)COc2ccc3c(C)cc(=O)oc3c2)c1C` belongs -2.97% [at 12.7 µM].
Consider `Cc1ccc2cccc(NC(=O)c3ccc(OC(C)C)cc3)c2n1`, for which the “activity, negative = inhibition” value was 4.14% (inactive).
The same measure, in the same setting: in the case of `COc1ccc(CN(C)C(=O)CC(c2ccccc2)c2ccccc2)cc1` it was 15.5% (inactive); in that of `O=C(Nc1ccc(Cl)cc1)N1CCc2[nH]c3ccccc3c2C1`, 9.49% [at 102 µM] (inactive).
Regarding `CC(C)N(C(=O)c1ccc(-c2ccccc2F)cc1)C(C)C`, the “activity, negative = inhibition” value was 46.1% [at 102 µM] (inactive).
For the compound `COc1ccc2c(c1)Cc1sc(NC(=O)c3ccccc3Br)nc1-2`, the Potency is 25.1 µM (active).
For the compound `CCc1cnc2c(c1SCC(=O)N1CCC(C)CC1)c(=O)n(C)c(=O)n2C`, the “activity, negative = inhibition” value is 9.16% (inactive).
Same read-out and setting: to `CN1C(=O)c2cccc3c(N)ccc(c23)C1=O` belongs -11.1% [at 2.33 µM] (inactive); to `O=C(Nc1ccc(C(F)(F)F)cc1)c1cccc(-n2cnnn2)c1`, -33% (inactive).
On to `COc1ccc(C2/C(=C(/O)c3ccc(OC(C)C)cc3)C(=O)C(=O)N2CCCN2CCOCC2)cc1` (configuration not stated), for which the Potency was 44.7 µM (active).
Regarding `Cc1cc(C)nc(Nc2n[nH]c(-c3ccccc3N)n2)n1`, the Potency was 7.94 µM (active).
In the case of `Cc1ccc2[nH]c3c(=O)n(CC(=O)NC(C)C)ncc3c2c1`, the “activity, negative = inhibition” value was -25.7% (inactive).
The same measure, in the same setting: in the case of `CCOC(=O)C1CCCN(C(=O)c2ccc3c(c2)sc2nc(-c4ccc(CC)cc4)cn23)C1` (configuration not stated) it was -3.51% (inactive).
Same read-out and setting: in the case of `CCSc1nc(-c2ccc(OC)cc2)cc(-c2ccc(OC)cc2)c1C#N` it was 9.7% [at 102 µM] (inactive); in that of `O=C1NCCn2nc3ccccc3c21`, 16.4% [at 2.33 µM] (inactive).
For the compound `CCOC(=O)c1ccc2c(c1)N(Cc1cccc(OC)c1)C(=O)c1ccccc1S2(=O)=O`, the “activity, negative = inhibition” value is 8.77% (inactive).
Regarding `CC(=O)Nc1ccc(NC(=O)CSc2nnc(C3CC3)n2-c2ccccc2)cc1`, the activity, negative = inhibition was 5.42% [at 2.33 µM].
Same read-out and setting: to `Cc1n[nH]c(=O)n1-c1ccc(Oc2ccccc2)cc1` belongs 106% (inactive); to `O=C(Cn1nnc(-c2ccccc2)n1)NC(=O)NC1CCCC1`, 14.2% (inactive); to `Cc1cccc(-n2cc(CN3CCN(C(=O)c4ncn[nH]4)CC3)c(-c3cccc(F)c3)n2)c1`, -37.2% [at 102 µM].
Consider `COc1ccc(NC(=O)c2cc3cc(C)ccc3n2C)cc1`, for which the “activity, negative = inhibition” value was -1.97% (inactive).
Same read-out and setting: to `CCOc1ccc(NC(=O)C(CC(C)C)N2Cc3ccccc3C2=O)cc1` (configuration not stated) belongs 3.11% (inactive); to `O=C(Cn1cc(C(F)(F)F)ccc1=O)N/N=C/c1ccc(Cl)cc1Cl`, 1.22% (inactive).
Still for that read-out and setting: to `CNS(=O)(=O)c1ccc(C(=O)NCC(=O)NCCc2ccc3c(c2)OCCO3)cc1` belongs -2.43% [at 12.7 µM].
On the same count and under the same terms, in the case of `O=C(NCc1ccco1)c1ccc([N+](=O)[O-])cc1Cl` it was 17.2% [at 102 µM].
Consider `COC(=O)c1ccc(C(=O)OC)c(NC(=S)N2CCN(c3ccc(F)cc3)CC2)c1`, for which the Potency is 44.7 µM (active).
`Cc1cccc(C(=O)Nc2ccc(-c3nc4ncccc4o3)cc2C)c1`: the “activity, negative = inhibition” value was -23.1% (inactive).
Still for that read-out and setting: in the case of `FC(F)(F)c1ccc2c3n(nc2c1)CCN=C3c1ccc(Cl)cc1` it was 23% [at 2.33 µM] (inactive); in that of `CCOc1ccccc1NC(=O)C1=C(C)Nc2ncnn2C1c1ccc(NC(C)=O)cc1` (configuration not stated), 14.9% (inactive).
Regarding `CCN(CCCNC(=O)c1c(C)oc2ncn(CC(C)C)c(=O)c12)Cc1ccccc1`, the “activity, negative = inhibition” value was -2.01% (inactive).
As for `Cc1ccc(C(C)C)c(OCCSc2nc3ccccc3n2CC(=O)O)c1`, the “activity, negative = inhibition” value was -48% [at 102 µM] (inactive).
Same read-out and setting: to `CCc1ccc(N(CC(=O)NCc2cccnc2)S(=O)(=O)c2ccccc2)cc1` belongs 11% [at 102 µM].
In the case of `COc1cc(C(=O)N(Cc2ccc(C(C)C)cc2)C2CCS(=O)(=O)C2)cc(OC)c1OC` (configuration not stated), the “activity, negative = inhibition” value is 2.53% (inactive).
